Drawing on PubChem BioAssay (NCATS), this text covers Potency and activity change, negative = cytotoxicity for 14 molecules.

Records with an inconclusive call do not appear. A number with no mark means an inactive call. Active and inactive are the calls of the source. The call rests on the fitted dose curve; in most records, active means well fitted cell-killing curve with a large enough effect; inconclusive means small, poorly fitted or top-dose-only effect, or effect the other way; inactive means flat fitted curve, though single readings scatter.

Holding throughout (test): Primary qHTS to identify gynecologic anti-cancer compounds using libraries of approved drugs and bioactive compounds (AID 1345084); further: nearly all actives have a fitted effect of over 55% in size
(In general: qHTS replaces the single test concentration by a dilution series.)

Assay [1] has as its system C33A. Particulars: Gynecologic cancer cell panel viability, ATPlite luminescence, 48 h; series mostly up to 57.5 µM. In short, it runs like this: (§1)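 Cytotoxicity screen measuring ATP content by luciferase luminescence. Each compound is applied at five concentrations for 48 h at 37 C with 5% CO2.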
On the technique in general: In ATP-based viability assays light output follows the ATP content of the culture.

The test system of assay [2] is CASKI. Particulars: Gynecologic cancer cell panel viability, ATPlite luminescence, 48 h; series mostly up to 57.5 µM. The procedure, abridged: as §1
The subject of assay [3] is Es-2. The note with it: Gynecologic cancer cell panel viability, ATPlite luminescence, 48 h; series mostly up to 57.5 µM. The procedure, abridged:
as §1

For assay [4], the system named is HeLa. Particulars: Gynecologic cancer cell panel viability, ATPlite luminescence, 48 h; series mostly up to 57.5 µM. The procedure, abridged:
as §1

For assay [5], the system named is Hek293T. Particulars: Gynecologic cancer cell panel viability, ATPlite luminescence, 48 h, control line for the selectivity index; series mostly up to 57.5 µM. In short, it runs like this:
as §1

For assay [6], the system named is JEG-3. Particulars: Gynecologic cancer cell panel viability, ATPlite luminescence, 48 h; series mostly up to 57.5 µM. In short, it runs like this: as §1
The test system of assay [7] is PA-1. The note with it: Gynecologic cancer cell panel viability, ATPlite luminescence, 48 h; series mostly up to 57.5 µM. The procedure, abridged:
as §1

Assay [8] concerns SKOV3. Particulars: Gynecologic cancer cell panel viability, ATPlite luminescence, 48 h; series mostly up to 57.5 µM. The procedure, abridged: as §1
Assay [9] deals with Tov-21-G. Particulars: Gynecologic cancer cell panel viability, ATPlite luminescence, 48 h; series mostly up to 57.5 µM. In short, it runs like this: as §1
Assay [10] has as its system Tov112D. Particulars: Gynecologic cancer cell panel viability, ATPlite luminescence, 48 h; series mostly up to 57.5 µM. In short, it runs like this:
as §1

Assay [11] deals with OV90. The note with it: Gynecologic cancer cell panel viability, ATPlite luminescence, 48 h; series mostly up to 57.5 µM. The procedure, abridged: as §1
On the % scale 0 is the no-effect control and ±100 the full control effect; potency means the concentration at half of the fitted maximal effect.

Turning to `CNC(=S)NS(=O)(=O)c1cc(CCNC(=O)c2cc(Cl)ccc2OC)ccc1OC`, the Potency entry in [1], in assay [2], in [3], in assay [4], in [5] and in assay [6] was “inactive” each time. Also, the Potency result in assay [7], in [8], in assay [9] and in assay [10] was “inactive” throughout.

On to `COc1ccc(CC2NCCc3c2[nH]c2ccc(C)cc32)cc1OC` (stereo unspecified), for which the Potency entry in [1], in assay [2], in assay [3], in [4], in assay [5] and in assay [6] was “inactive” in each case. Further, the Potency entry in assay [11], in [7], in assay [8], in assay [9] and in [10] was “inactive” each time.

Regarding `CCOC(=O)C(CCc1ccccc1)NC(C)C(=O)N1C(=O)N(C)CC1C(=O)O` (stereo unspecified), the Potency result in assay [1], in assay [2], in assay [3], in assay [4], in [5] and in assay [6] was “inactive” throughout. The Potency entry in [11], in assay [8], in [9] and in assay [10] was “inactive” throughout.

In the case of `C/C=C/C1=CC2=C(CO1)C(=O)C(C)(O)C(OC(=O)c1c(C)cc(OC)cc1O)C2` (stereo unspecified), the Potency entry in assay [1], in [2], in [3], in assay [4], in [5] and in [6] was “inactive” each time. Moreover, the Potency entry in assay [11], in assay [7], in assay [9] and in assay [10] was “inactive” in each case.

Consider `COc1cc(C(=O)OC[C@H]2O[C@@H](Oc3ccccc3/C=C/C(=O)O)[C@H](O)[C@@H](O)[C@@H]2O)cc(OC)c1OC`, for which the Potency result in assay [1], in assay [2], in assay [3], in assay [4], in assay [5] and in [6] was “inactive” throughout. In addition, the Potency entry in [11], in assay [7], in assay [8], in assay [9] and in assay [10] was “inactive” each time.

For `CC(C)=CCC/C(C)=C/CC/C(C)=C/COC1OC(COC2OCC(OC3OCC(O)C(O)C3O)C(O)C2O)C(O)C(OC2OC(C)C(OC3OC(C)C(OC4OCC(OC5OC(C)C(O)C(O)C5O)C(O)C4O)C(O)C3O)C(O)C2O)C1O` (stereo unspecified), the activity change, negative = cytotoxicity in assay [1] was 4.68% [at 6.55 µM]; in assay [2], -7.12% [at 6.55 µM]; in assay [3], -6.21% [at 6.55 µM]; in assay [4], -2.03% [at 6.55 µM]; in [5], -3.08% [at 6.55 µM]; in assay [6], -0.54% [at 6.55 µM]. Further, the activity change, negative = cytotoxicity in [11] was -9.19% [at 6.55 µM]; in [7], -4.48% [at 6.55 µM]; in assay [8] it was -3.45% [at 6.55 µM]; in [9], -0.577% [at 6.55 µM]; in assay [10], -7.57% [at 6.55 µM].

As to `CO[C@H]1C[C@@H]2CC[C@@H](C)[C@@](O)(O2)C(=O)C(=O)N2CCCC[C@H]2C(=O)O[C@H]([C@H](C)C[C@H]2CC[C@@H](OP(C)(C)=O)[C@H](OC)C2)CC(=O)[C@H](C)/C=C(\C)[C@@H](O)[C@@H](OC)C(=O)[C@H](C)C[C@H](C)/C=C/C=C/C=C/1C`, the Potency entry in [1], in assay [2], in assay [3], in [4], in assay [5] and in assay [6] was “inactive” each time. Further, the Potency entry in assay [11], in assay [7], in assay [9] and in [10] was “inactive” in each case.

As for `C=C(C(=O)O)[C@H]1C[C@]2(C)[C@@H](O)CC[C@]23O[C@H]1C[C@@H]3C`, the Potency result in assay [1], in assay [2], in assay [3], in assay [4], in assay [5] and in assay [6] was “inactive” in each case. Moreover, the Potency entry in [11], in [7], in assay [9] and in assay [10] was “inactive” each time.

For `C[C@]12C[C@@H](O)[C@@H]3C[C@@]1(O[C@@H]1O[C@H](CO)[C@@H](O)[C@H](O)[C@H]1O)[C@]3(COC(=O)c1ccccc1)C(=O)O2`, the Potency result in assay [1], in assay [2], in [3], in [4], in [5] and in assay [6] was “inactive” throughout. In addition, the Potency entry in assay [11], in assay [7], in assay [8], in assay [9] and in [10] was “inactive” throughout.

`CC(C)(O)C1CCC(C)(C2CCC3(C)C4CCC5C(C)(C(=O)OC6OC(CO)C(O)C(O)C6O)C(O)CC(O)C56CC46CCC23C)O1` (stereo unspecified): the Potency result in [1], in assay [2], in [3], in [4], in [5] and in [6] was “inactive” throughout. The Potency entry in [11], in [7], in [8], in assay [9] and in [10] was “inactive” throughout.

As to `OC/C=C/C=C/[C@H]1Cc2cc(O)cc(O)c2O1`, the Potency result in assay [1], in assay [2], in [3], in assay [4], in [5] and in assay [6] was “inactive” in each case. Also, the Potency result in assay [11], in [7], in assay [8], in assay [9] and in assay [10] was “inactive” each time.

Regarding `C=C1CN(Cc2ccc(C(=O)Nc3ccccc3N)cc2)C(=O)c2ccccc21`, the Potency in [1] is 2.82 µM (active); in assay [2], 4.47 µM (active); in assay [3], 5.01 µM (active); in [4], 3.55 µM (active); in assay [5], 2.24 µM (active); in [6], 5.62 µM (active). Besides, the Potency was 6.31 µM (active) in assay [11], 2.24 µM (active) in [7], 1.41 µM (active) in [8] and 3.98 µM (active) in assay [10].

Take `Cc1cc(C)c(CNC(=O)c2cc(-c3ccc(CN4CCOCC4)cc3)cc3c2cnn3C2CCCC2)c(=O)[nH]1`: the Potency result in assay [1], in [2], in [3], in [4], in assay [5] and in assay [6] was “inactive” throughout. The Potency result in assay [11], in [7], in [9] and in assay [10] was “inactive” each time.

On to `O=C(O)CCCCCC[C@H]1C(=O)NC(=O)N1CC[C@@H](O)C1CCCCC1`, for which the Potency result in [1], in assay [2], in assay [3], in assay [4], in assay [5] and in assay [6] was “inactive” throughout. Moreover, the Potency entry in assay [11], in assay [7], in assay [9] and in assay [10] was “inactive” each time.
